The whole screen tested about 10,000 compounds, of which about 20 (0.2%) were called active. The entries come from a sample that favours actives as a whole. Values without a mark were called inactive.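 The calls were made as follows: active = a compound raising TNF-alpha-driven VCAM-1 surface staining, with its hit status upheld on visual or statistical review; inactive = the rest, including hits rejected on review.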

The values below come from PubChem BioAssay AID455 (Sanford-Burnham Center for Chemical Genomics, 2006).

This assay is described as follows: boosters of cytokine-driven VCAM-1 levels – cell-based, plate reader, pooled HUVEC, TNFa stimulus (AID 455).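 As to augmentation: 0% = TNFa plus DMSO wells and 100% = a visually confirmed top hit.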 As to conditions: HUVEC TNFa-induced VCAM-1 immunofluorescence; hits give high values, 100% set by best visually verified hit,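 tested at 5 µM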.
As to `COc1ccc(-c2noc(C3CCCN(C(=O)CCc4ccccc4)C3)n2)cc1` (configuration not stated), the augmentation result is “inactive”.

Take `CCC(=O)N1CCc2cc(S(=O)(=O)CCC(=O)Nc3c(C)n(C)n(-c4ccccc4)c3=O)ccc21`: the augmentation was 70.3% (active). For the compound `CCOc1ccc(NC(=O)CSc2nccn2C)cc1`, the augmentation entry is “inactive”. Turning to `Cc1ccc(C)c(CSc2nnc(CCN)o2)c1`, the augmentation result was “inactive”.

For the compound `Cc1cc(C)nc(N2CCCC(C(=O)Nc3nc4ccc(S(C)(=O)=O)cc4s3)C2)n1` (configuration not stated), the augmentation result was “inactive”. For `COc1ccccc1CN1CC(C(=O)N2CCN(c3ccc(F)cc3)CC2)CC1=O` (configuration not stated) the value was “inactive”; for `COc1ccc(-c2oc3ncn(CCN4CCOCC4)c(=N)c3c2-c2ccc(OC)cc2)cc1`, “inactive”.

On to `Cc1noc(C)c1COc1cccc(C(=O)Oc2ccc3c(c2)OCO3)c1`, for which the augmentation result was “inactive”. On to `CC(=O)c1cccc(NC(=O)N2C3CCC2CC(O)(c2cccnc2)C3)c1` (configuration not stated), for which the augmentation entry was “inactive”. As to `O=C1CCCN1Cc1ncnn1-c1ccccc1`, the augmentation result is “inactive”. For `CCN(CC)c1ccc2c(C)c(-c3ccc(N)cc3)c(=O)oc2c1` the value was “inactive”; for `CCOc1ccccc1C(=O)NC(C)c1ccc2c(c1)OCO2` (configuration not stated), “inactive”. The result for `COc1ccc(S(=O)(=O)Nc2ccc(S(=O)(=O)N3CCCCC3)cc2)cc1OC` reads “inactive”. As for `COc1ccccc1-c1nc(SCc2ccccn2)n[nH]1`, the augmentation result was “inactive”. Turning to `O=C(CSc1nnc2ccccn12)NCCN1C(=O)CSC1=O`, the augmentation result was “inactive”. The result for `O=C(NCCc1c[nH]c2ccccc12)c1cnc2n(c1=O)CCS2` reads “inactive”. For `CCN(CC)c1ccc2cc(NC(=O)CCC(=O)O)c(=O)oc2c1` the value was “inactive”. The result for `Cc1cc(OCC(O)CN2CCN(CCO)CC2)ccc1C(C)C` (configuration not stated) reads “inactive”.

As to `Cc1ccc(CN2C(=O)CCC2C(=O)NCC2CCCO2)cc1` (configuration not stated), the augmentation entry is “inactive”. For `CCCc1ccc(C(C)NC(=O)c2cnccn2)cc1` (configuration not stated) the value was “inactive”. As for `CCc1cc2ccc(C)cc2nc1SCC(=O)N1CCN(C(=O)c2ccco2)CC1`, the augmentation result was “inactive”. The result for `O=c1c2cn[nH]c2nc(SCc2ccc3c(c2)OCCO3)n1-c1ccccc1` reads “inactive”; that for `Cc1cc(C)n(-c2nc3sc4c(c3c3nnc(SCC(N)=O)n23)CC(C)(C)OC4)n1`, “inactive”; that for `COc1cccc(NC(=O)CN2CCN(c3ccccc3F)CC2)c1`, “inactive”. For `CCOC(=O)c1ccc(N(CC(=O)NC2CCCC2)C(=O)CNC(=O)c2ccco2)cc1` the value was “inactive”; for `CCOC(=O)c1ccccc1NC(=O)CSc1nc2c(c(=O)n(C)c(=O)n2C)n1C`, “inactive”; for `C=CCn1c(-c2ccc(OC)cc2)nc2ccccc21`, “inactive”.

`COc1ccccc1C1CC(c2ccc(C)cc2)Nc2ncnn21` (configuration not stated): the augmentation entry is “inactive”. `COc1cccc(NC(=O)N2CCC(N3CCCCC3)CC2)c1`: the augmentation result is “inactive”. In the case of `COc1cccc(-n2c(C)nc3c(cnn3-c3ccc(Cl)cc3)c2=O)c1`, the augmentation result was “inactive”.

Consider `COc1cccc(CNC(=O)C2CCN(S(=O)(=O)c3ccc(F)cc3)CC2)c1`, for which the augmentation result was “inactive”. The result for `CCOC(=O)Cc1cc(=O)n2[nH]c(C)c(-c3ccc(OC)cc3)c2n1` reads “inactive”; that for `CC(=O)Nc1ccc(Cl)cc1C(=O)O`, “inactive”; that for `O=C(CSc1nnc(-c2ccccc2)o1)N1CCc2ccccc2C1`, “inactive”.

Turning to `COc1cccc(NC(=O)N(CCCN2CCOCC2)C(C)c2cc3cccc(OC)c3o2)c1` (configuration not stated), the augmentation result is “inactive”. The result for `O=C(OC1CCOC1=O)c1ccc2ccccc2n1` (configuration not stated) reads “inactive”. As for `CC(=O)SCCC(=O)Nc1ccccc1`, the augmentation result is “inactive”.

For the compound `COc1ccc(NC(=O)CSc2nnc(Cc3cccn3C)n2-c2ccc(F)cc2)cc1`, the augmentation entry is “inactive”.

Take `Cc1cc2c(=O)n(CC(=O)N3CCN(c4ccccc4)CC3)cnc2s1`: the augmentation entry is “inactive”. For `CC1CCN(C(=O)c2ccc(C(=O)N3CCC(C)CC3)cc2)CC1` the value was “inactive”. For `Cc1nn(-c2ccccc2)c2c1C(c1c(C)[nH]c(C#N)c1C)C(C#N)=C(N)O2` (configuration not stated) the value was “inactive”. Take `CCn1c(=S)ccc2ccc(OC)cc21`: the augmentation entry is “inactive”. Consider `Cc1ccnc(SCCn2c(N3CCCCC3)nc3c2c(=O)n(C)c(=O)n3C)n1`, for which the augmentation result was “inactive”. On to `O=c1cc(C(F)F)oc2c1ccc1ccccc12`, for which the augmentation was 97% (active). Turning to `O=C(NC1CCCCCC1)c1cc(S(=O)(=O)N2CCC3(CC2)OCCO3)ccc1F`, the augmentation entry was “inactive”. For `COCc1nnc(SCC(=O)NC(C)c2ccccc2)n1-c1ccccc1` (configuration not stated) the value was “inactive”; for `O=C(CSc1nnc(-c2ccncc2)o1)Oc1ccccc1`, “inactive”. For `COc1cccc(NC(=O)N2CCN(c3cccc(C)c3C)CC2)c1` the value was 100% (active); for `C=CCn1c(=O)[nH]c2cc(C(=O)N3CCN(c4cc(C)ccc4C)CC3)ccc2c1=O`, “inactive”. For `COc1ccccc1C1/C(=C(\O)c2c(C)nc3c(C)cccn23)C(=O)C(=O)N1CCCN(C)C` (configuration not stated) the value was “inactive”.

For `Cc1ccc(S(=O)(=O)N2CCC(C(=O)NCCN3CCCCCC3)CC2)cc1`, the augmentation entry was “inactive”. On to `CCc1nc(N[C@@H](Cc2c[nH]c3ccccc23)C(=O)O)c2oc3ccccc3c2n1`, for which the augmentation entry is “inactive”. For `CCOC(=O)CN1C2=NCCN2c2ccccc21` the value was “inactive”; for `O=C(CN1CCN(Cc2ccc(F)cc2Cl)C1=O)NCCCN1CCOCC1`, “inactive”. As to `COc1ccc(NC(=O)c2ccco2)cc1NC(=O)c1cccs1`, the augmentation result was “inactive”. For `CCCCn1nnc(NC(=O)c2cc3ccccc3o2)n1` the value was “inactive”; for `COc1ccc2nc(NC(=O)c3ccoc3C)sc2c1`, “inactive”; for `Cc1cccc(CCNC(=O)C2CCCN(S(=O)(=O)c3cnc[nH]3)C2)c1` (configuration not stated), “inactive”. As to `O=C(C1CC1)N1CCc2cc(Br)cc(S(=O)(=O)N3CCOCC3)c21`, the augmentation entry was “inactive”. For `O=C(O)c1ccc2c3c(ncnc13)-c1ccccc1C2=O`, the augmentation result is “inactive”. As to `CCc1nnc(NC(=O)c2ccc(S(=O)(=O)NCC(C)C)cc2)s1`, the augmentation entry is “inactive”. For `Cc1cccnc1NC(=O)CCCN1C(=O)c2ccccc2C1=O` the value was “inactive”; for `O=C(c1ccccc1)c1ccc2nc[nH]c2c1`, “inactive”; for `O=C(Nc1ccc2c(c1)OCO2)N1CCN(c2ncccn2)CC1`, “inactive”.

In the case of `CC(C)C(=O)N1CCN(c2nc(-c3ccccc3)c3c(c2C#N)CCCC3)CC1`, the augmentation result is “inactive”.

For `CCOc1ccccc1N1CC(O)=C(c2nc3ccccc3s2)C1=N`, the augmentation entry is “inactive”.

For the compound `COc1ccc(-c2nnc(SCC(=O)NC(C)c3ccccc3)o2)cc1` (configuration not stated), the augmentation entry was “inactive”. `O=C(NCCCn1ccnc1)c1cnn2c1NC(c1ccccc1)CC2C(F)(F)F` (configuration not stated): the augmentation entry is “inactive”. The result for `CN(C)c1ccc(C=Nc2ccc(N(C)C)cc2)cc1` reads “inactive”. Take `CC(=O)Nc1cc(N2C(=O)CCC2=O)ccc1Cl`: the augmentation result is “inactive”.

For the compound `COc1cc(NC(=O)C2CCCN2S(=O)(=O)c2cccc3cccnc23)cc(OC)c1OC` (configuration not stated), the augmentation entry is “inactive”.

Regarding `CCOC(=O)NC(c1ccccc1)C1CCCCC1=O` (configuration not stated), the augmentation result was “inactive”. The result for `Cc1cccc(NC(=O)CC2CCC2)c1` reads “inactive”. As for `CCCSc1nnc(N2C(=O)CC(c3ccsc3)C3=C2CCCC3=O)s1` (configuration not stated), the augmentation entry is “inactive”. The result for `COC(=O)c1ccc(Cl)c(NC(C)=O)c1` reads 82.8% (active); that for `O=C1C2CCCN2C(c2ccc(Cl)cc2)N1c1nccs1` (configuration not stated), “inactive”; that for `CCC(=O)N1CCc2cc(S(=O)(=O)CCC(=O)Nc3nc(C)cs3)ccc21`, “inactive”. The result for `COc1cc2c(cc1OC)-c1cc(OCc3cccnc3)nc(=O)n1CC2` reads “inactive”; that for `CCOc1ccc(NC(=O)CCN2CCN(c3ccccc3)CC2)cc1`, “inactive”. For `COc1ccc(C(=O)CN2C3=NCCCN3c3ccccc32)cc1OC` the value was 71.2% (active); for `O=C1c2ccccc2C(Nc2ccc3nc(-c4cccnc4)[nH]c3c2)N1Cc1ccco1` (configuration not stated), “inactive”; for `COc1cc(-c2nc(S(=O)(=O)c3ccccc3)c(N3CCOCC3)o2)cc(OC)c1OC`, “inactive”. For `COC(=O)C1C2C=CC3(CN(CC4CCCO4)C(=O)C13)O2` (configuration not stated), the augmentation result was “inactive”. In the case of `O=C(CNC(=O)c1cccs1)NCCN1CCN(c2ccccc2F)CC1`, the augmentation entry is “inactive”. The result for `COc1ccc(C(=O)Nc2nc(C)c(C(=O)N(C)C)s2)cc1OC` reads “inactive”; that for `COc1ccc(CCn2c(-c3ccco3)nc3nc4ccccc4nc32)cc1`, “inactive”; that for `Cn1c(Cc2ccccc2)nnc1SCC(=O)c1ccc(Br)s1`, “inactive”.

In the case of `CCOC(=O)c1cc(CC)sc1NC(=O)COC`, the augmentation result is “inactive”.

For the compound `COc1ccc(-c2nnc(SCC(=O)NC(=O)NCc3ccco3)o2)cc1`, the augmentation entry was “inactive”.

Consider `CCOC(=O)c1c(NC(=O)Cn2c(=O)oc3ccccc32)oc(C)c1C(C)=O`, for which the augmentation result was “inactive”. For `Cc1ccc(NC(=O)CSc2nnc(CSc3nc(C)cc(C)n3)n2Cc2ccco2)c(C)c1` the value was “inactive”; for `Nc1nc(N2C(=O)C3CC=CCC3C2=O)nn1-c1ccccc1` (configuration not stated), “inactive”; for `CCOc1ccc(N(C(C)=O)C2C=CS(=O)(=O)C2)cc1` (configuration not stated), “inactive”. For `COc1ccc(C(=O)N2CCCc3ccccc32)cc1` the value was “inactive”. On to `Cc1ccc(NC(=O)CSc2nnc(NC(=O)CN3CCOCC3)s2)cc1`, for which the augmentation entry was “inactive”. Regarding `CCCC(=O)Nc1cc(C)c2c(=O)oc3ccccc3c2n1`, the augmentation result was “inactive”. The result for `COC(=O)Cc1cc(=O)[nH]c(Nc2nc3ccccc3o2)n1` reads “inactive”; that for `COc1cc(NC(=O)CN(c2cc(C)cc(C)c2)S(=O)(=O)c2c(C)noc2C)cc(OC)c1`, “inactive”; that for `O=C(Nc1ccccc1-c1nc2ccccc2o1)c1ccc2c(c1)OCCO2`, “inactive”. As to `COc1ccc(S(=O)(=O)NCCOc2ccccc2)cc1OC`, the augmentation entry is “inactive”.

With `CC(=O)N1C(=O)C2(C(C#N)=C(N)Oc3cc(C)oc(=O)c32)c2ccccc21` (configuration not stated), the augmentation result is “inactive”.

Turning to `Cc1cc(=O)n2nc(N3CCCC(C(=O)N4CCc5ccccc54)C3)sc2n1` (configuration not stated), the augmentation entry was “inactive”. Turning to `CCOC(=O)N1CCN(C(=O)COc2ccc(Br)cc2Cl)CC1`, the augmentation is 61.2%. For the compound `CN(C)c1ccc(C2C3=C(CCCC3=O)OC3=C2C(=O)CCC3)cc1`, the augmentation entry is “inactive”. The result for `O=c1oc2c3c4c(cc2s1)CCCN4CCC3` reads “inactive”; that for `CCOC(=O)C1=C(C)NC2=C(C(=O)CC(C)(C)C2)C1c1ccc(N(C)C)cc1` (configuration not stated), “inactive”. For `Cn1cccc1-c1nc2ccc(NC(=O)c3ccco3)cc2[nH]1` the value was 65.1%. Regarding `CC(C)N=c1cc2n(-c3ccc(Cl)cc3)c3ccccc3nc-2cc1Nc1ccc(Cl)cc1`, the augmentation was 74% (active). For `COc1ccc(S(=O)(=O)NCc2ccc(C(=O)O)cc2)cc1` the value was “inactive”; for `Cc1ccc(S(=O)(=O)NC(=O)c2cc(C)n(CCCn3ccnc3)c2C)cc1`, “inactive”.

For the compound `COc1ccc(OC)c(NC(=O)C2C3CC4OC(=O)C2C4C3)c1` (configuration not stated), the augmentation result was “inactive”.

As for `O=C(Cn1c(NCCO)nc2ccccc21)c1ccccc1`, the augmentation result was “inactive”.
